The source of these data is PubChem BioAssay (NCI).

Among the test systems are NCI-H23 lung; NCI-H226 lung; NCI-H322M lung; HOP-62 NSCLC; NCI-H460 lung; HOP-92 NSCLC; NCI-H522 lung; A549/ATCC NSCLC; 786-0 renal; COLO 205 colon; DU-145 prostate; K-562 leukemia; MALME-3M melanoma; MDA-MB-231 breast; SF-268 CNS; SF-295 CNS; SF-539 CNS; M14 melanoma.
Common to all, as to experiment: NCI-60 one-dose screen, 48 h (100 = growth as untreated, 0 = no growth, -100 = all killed)
Details in all cases: 10 µM unless noted

This is part of a sample that, as a whole, favours compounds with a hit. Of some 83,000 tested, about 20% had one in any assay.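 Method: cells in 96-well plates; compound added at one concentration; 48 h incubation; percent growth measured; values under 10 scored active.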 Values without a mark were called inactive. Calls of active or inactive are those of the source.

Turning to `COc1ccc(-c2cc3c(oc2=O)-c2ccccc2OC3OC(C)=O)cc1` (centres undefined), the growth is 93.4% in the assay with NCI-H23 lung; 94.3% in the assay with NCI-H226 lung; 100% with NCI-H322M lung; 98.8% with HOP-62 NSCLC; 104% in the assay on NCI-H460 lung; 83.5% with HOP-92 NSCLC. Moreover, the growth in the assay on NCI-H522 lung was 88%; in the assay on A549/ATCC NSCLC it was 93.3%; in the assay on 786-0 renal, 91.3%; in the assay on COLO 205 colon, 97.4%; with DU-145 prostate, 107%; in the assay on K-562 leukemia, 62.5%. In addition, the growth in the assay with MALME-3M melanoma was 107%; in the assay on MDA-MB-231 breast, 85.7%; in the assay on SF-268 CNS, 108%; in the assay on SF-295 CNS, 97.9%; in the assay with SF-539 CNS, 101%; in the assay with M14 melanoma, 101%.

`C=CCCCC(=O)CCC(=O)OCC1O[C@@H](O[C@@H]2C(O)[C@@H](OC(C)=O)C(C)O[C@H]2O[C@H](CC=C)CCCCC)C(O)[C@@H](OC(=O)/C(C)=C/C)[C@@H]1OC(=O)/C=C/c1ccccc1` (some centres undefined): the growth in the assay with NCI-H23 lung was 35.3%; in the assay with NCI-H226 lung, 9.34% (active); in the assay on NCI-H322M lung, 39.6%; in the assay on HOP-62 NSCLC it was 9.18% (active); in the assay with NCI-H460 lung, 10.6%; in the assay with HOP-92 NSCLC, 0.347% (active). Moreover, the growth was 34.8% in the assay with NCI-H522 lung; 24.6% in the assay on A549/ATCC NSCLC; 18.9% in the assay on 786-0 renal; -8.37% (active) in the assay on COLO 205 colon; 33.3% in the assay with DU-145 prostate; 34.3% in the assay with K-562 leukemia. Further, the growth with MALME-3M melanoma is 17.7%; in the assay on MDA-MB-231 breast it was 4.48% (active); with SF-268 CNS it was 29.2%; in the assay on SF-295 CNS, -11.9% (active); in the assay with SF-539 CNS, 14.3%; with M14 melanoma, -10.3% (active).

For `COc1ccc2c(CCCC(c3ccccc3)c3ccccc3)c3[n+](cc2c1OC)CCc1cc2c(cc1-3)OCO2`, the growth is -30.1% (active) with NCI-H23 lung; 2.75% (active) with NCI-H226 lung; 16.2% with NCI-H322M lung; -9.19% (active) in the assay on HOP-62 NSCLC; -53% (active) with NCI-H460 lung; -40.6% (active) in the assay with HOP-92 NSCLC. Also, the growth in the assay on NCI-H522 lung is -21% (active); in the assay with A549/ATCC NSCLC, 10.2%; in the assay with 786-0 renal, -18.7% (active); in the assay on COLO 205 colon it was -67.8% (active); in the assay with DU-145 prostate, -13.4% (active); in the assay with K-562 leukemia, -15.4% (active). Also, the growth in the assay with MALME-3M melanoma is -66.7% (active); in the assay on MDA-MB-231 breast it was -63.4% (active); in the assay with SF-268 CNS, -58% (active); with SF-295 CNS it was -32.2% (active); in the assay with SF-539 CNS, -38.1% (active); in the assay with M14 melanoma, -67.5% (active).

For `Clc1nc(Cl)c2ncn(CC#CCn3cnc4c(Cl)nc(Cl)nc43)c2n1`, the growth was 38.6% in the assay on NCI-H23 lung; 5.54% (active) in the assay with NCI-H226 lung; 46.6% in the assay on NCI-H322M lung; 62% in the assay on HOP-62 NSCLC; 12.5% with NCI-H460 lung; -87.6% (active) in the assay with HOP-92 NSCLC. Further, the growth in the assay on NCI-H522 lung was -71.2% (active); in the assay on A549/ATCC NSCLC, 8.8% (active); in the assay with 786-0 renal it was 7.75% (active); in the assay on COLO 205 colon it was -26.9% (active); with DU-145 prostate it was -87.2% (active); in the assay with K-562 leukemia, -13% (active). Further, the growth was -74.5% (active) in the assay on MALME-3M melanoma; -52.6% (active) in the assay with MDA-MB-231 breast; -37.8% (active) with SF-268 CNS; 5.67% (active) in the assay on SF-295 CNS; -65.7% (active) with SF-539 CNS; 7.78% (active) in the assay with M14 melanoma.

`c1cc[n+](Cc2c3ccccc3cc3c2ccc2ccccc23)cc1`: the growth with NCI-H23 lung was 16.9%; in the assay with NCI-H226 lung, 26.3%; in the assay with NCI-H322M lung, 53.9%; with HOP-62 NSCLC, 23.7%; with NCI-H460 lung, 42.8%; with HOP-92 NSCLC, 25%. For the same compound, the growth was 18.4% with NCI-H522 lung; 63.7% in the assay with A549/ATCC NSCLC; 38% with 786-0 renal; 2.06% (active) in the assay on COLO 205 colon; 57.2% in the assay on DU-145 prostate; 16.4% with K-562 leukemia. The growth in the assay with MALME-3M melanoma is -23.5% (active); in the assay with MDA-MB-231 breast it was 72.1%; in the assay on SF-268 CNS it was 7.4% (active); with SF-295 CNS it was 4.38% (active); in the assay with SF-539 CNS it was 13.6%; in the assay on M14 melanoma it was 62.3%.

On to `CC1(C=O)NC(=O)NC1=O` (centres undefined), for which the growth is 105% in the assay on NCI-H23 lung; 92.8% with NCI-H226 lung; 102% in the assay on NCI-H322M lung; 68.4% with HOP-62 NSCLC; 108% with NCI-H460 lung; 96.4% in the assay with HOP-92 NSCLC. The growth in the assay with NCI-H522 lung was 77.1%; with A549/ATCC NSCLC, 55.7%; in the assay on 786-0 renal, 104%; with COLO 205 colon it was 100%; in the assay with DU-145 prostate it was 111%; with K-562 leukemia, 103%. Besides, the growth with MALME-3M melanoma was 118%; in the assay on MDA-MB-231 breast it was 103%; in the assay on SF-268 CNS it was 101%; with SF-295 CNS, 103%; in the assay on SF-539 CNS it was 103%; in the assay with M14 melanoma it was 103%.

As to `Cc1sc2c(c1C)c(=O)nc1c(-c3nc(-c4ccccc4)cs3)n[nH]n12`, the growth with NCI-H23 lung was 91.9%; in the assay with NCI-H226 lung it was 89.9%; in the assay with NCI-H322M lung, 101%; with HOP-62 NSCLC it was 92.4%; with NCI-H460 lung, 96.2%; with HOP-92 NSCLC, 98.5%. For the same compound, the growth in the assay on NCI-H522 lung was 94.3%; in the assay on A549/ATCC NSCLC it was 93%; with 786-0 renal, 103%; in the assay on COLO 205 colon it was 102%; with DU-145 prostate it was 104%; with K-562 leukemia it was 94.5%. The growth was 98.1% with MALME-3M melanoma; 93.3% in the assay with MDA-MB-231 breast; 96.2% in the assay on SF-268 CNS; 88.7% in the assay on SF-295 CNS; 96.3% in the assay with SF-539 CNS; 96.2% in the assay with M14 melanoma.

As for `CC(N)C(Cc1ccccc1)c1ccc(Cl)cc1` (centres undefined), the growth with NCI-H23 lung is 92.5%; in the assay on NCI-H226 lung, 89.3%; with NCI-H322M lung it was 95.5%; in the assay with HOP-62 NSCLC it was 56.9%; in the assay on NCI-H460 lung it was 90.9%; with HOP-92 NSCLC, 56.5%. The growth is 75.9% in the assay with NCI-H522 lung; 76.2% in the assay with A549/ATCC NSCLC; 81% with 786-0 renal; 84.4% in the assay on COLO 205 colon; 110% with DU-145 prostate; 87% in the assay on K-562 leukemia. The growth was 103% in the assay with MALME-3M melanoma; 61.1% with MDA-MB-231 breast; 92.2% in the assay on SF-268 CNS; 83.5% in the assay with SF-295 CNS; 90.1% with SF-539 CNS; 82.6% with M14 melanoma.
